Measurements from PubChem BioAssay (NCATS).
Values without a mark were called inactive. Records with an inconclusive call do not appear. Active and inactive are the calls of the source. Calls follow the shape of the dose curve; as a rule, active = well fitted curve in the direction sought with a large enough effect; inconclusive = small, poorly fitted or top-dose-only effect, or another doubt; inactive = no such curve, though single readings can be large; an effect the other way counts as inactive or inconclusive.

test system: not listed separately; assay: Cell Viability - LYMP2-018 (AID 985); details: LYMP2-018 lymphoblastoid cells, viability (qHTS); series mostly up to 92.2 µM; activity change, negative = cytotoxicity: at the top concentration;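 also: compound exposure lasted 24 hr at 37 °C; nearly all actives have a fitted effect of over 50% in size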; also: potency is read from the fitted curve at half-maximal effect;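 as to activity change, negative = cytotoxicity: plate controls were DMSO only for no effect and tetraoctylammonium bromide at 92 µM for full effect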
Method in brief: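 Seed 2500 lymphoblastoid cells per well, incubate 5 hr at 37 C, add compound and incubate 24 hr at 37 C, add CellTiter-Glo, wait 30 min at room temperature, then read luminescence.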

SMILES	activity change, negative = cytotoxicity [%]	Potency
O=c1[nH]c(=O)n([C@H]2C[C@H](O)[C@@H](CO)O2)cc1Br	-16.5	
Nc1ncn([C@@H]2O[C@H](CO)[C@@H](O)[C@H]2O)c(=O)n1		7.94 µM (active)
Nc1nc(N)c2nc(-c3ccccc3)c(N)nc2n1	-20.7	
CCCCOCCOCCOCc1cc2c(cc1CCC)OCO2	-5.42	
NC(=Nc1ccccc1)Nc1ccccc1	-21.7	
CN=C(NC#N)NCCSCc1nc[nH]c1C	7.86	
NC(=O)N1c2ccccc2C=Cc2ccccc21	-4.3	
COc1ccc(CN(CCN(C)C)c2ccccn2)cc1	-15.5	

test system: not listed separately; assay: Cell Viability - LYMP2-020 (AID 986); details: series mostly up to 92.2 µM; activity change, negative = viability loss: at the top concentration;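 also: cells exposed to compound for 24 h at 37 °C; nearly all actives have a fitted effect of over 55% in size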; also: potency is read from the fitted curve at half-maximal effect;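 as to activity change, negative = viability loss: plate controls were DMSO only for no effect and tetraoctylammonium bromide at 92 µM for full effect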
Method in brief: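 Seed 2500 cells per well and incubate 5 hr at 37 C. Add compounds at a concentration series and incubate 24 hr at 37 C. Add CellTiter-Glo, wait 30 min at RT, read luminescence, and fit a Hill curve for AC50.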

SMILES	activity change, negative = viability loss [%]	Potency
O=c1[nH]c(=O)n([C@H]2C[C@H](O)[C@@H](CO)O2)cc1Br	-11.8	
Nc1ncn([C@@H]2O[C@H](CO)[C@@H](O)[C@H]2O)c(=O)n1		10 µM (active)
Nc1nc(N)c2nc(-c3ccccc3)c(N)nc2n1	-29.7	
CCCCOCCOCCOCc1cc2c(cc1CCC)OCO2	-3.45	
NC(=Nc1ccccc1)Nc1ccccc1	-10.3	
CN=C(NC#N)NCCSCc1nc[nH]c1C	-15.3	
NC(=O)N1c2ccccc2C=Cc2ccccc21	-3.8	
COc1ccc(CN(CCN(C)C)c2ccccn2)cc1	-28.6	

test system: not listed separately; assay: Cell Viability - LYMP2-022 (AID 987); details: LYMP2-022 lymphoblastoid cell viability; series mostly up to 92.2 µM; viability change, negative = cytotoxic: at the top concentration; also: nearly all actives have a fitted effect of over 55% in size; also: potency is read from the fitted curve at half-maximal effect;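 as to viability change, negative = cytotoxic: 0% = DMSO alone and full effect = tetraoctylammonium bromide at 92 µM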
Method in brief: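 Cells were seeded at 2500 per well, rested 5 hr at 37 C, and treated with titrated compounds for 24 hr at 37 C. Cellular ATP was then quantified by luciferase luminescence, and AC50 values were derived from Hill-modelled concentration-response curves.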

SMILES	viability change, negative = cytotoxic [%]	Potency
O=c1[nH]c(=O)n([C@H]2C[C@H](O)[C@@H](CO)O2)cc1Br	-20.8	
Nc1ncn([C@@H]2O[C@H](CO)[C@@H](O)[C@H]2O)c(=O)n1		15.8 µM (active)
CCCCOCCOCCOCc1cc2c(cc1CCC)OCO2	-19.6	
NC(=Nc1ccccc1)Nc1ccccc1	-19.4	
CN=C(NC#N)NCCSCc1nc[nH]c1C	-12.4	
NC(=O)N1c2ccccc2C=Cc2ccccc21	-6.89	

test system: not listed separately; assay: Cell Viability - LYMP2-024 (AID 988); details: LYMP2-024 lymphoblastoid cell viability; series mostly up to 92.2 µM; activity change, negative = cytotoxicity: at the top concentration; also: nearly all actives have a fitted effect of over 60% in size; also: potency is read from the fitted curve at half-maximal effect;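 as to activity change, negative = cytotoxicity: plate controls were DMSO only for no effect and 92 µM tetraoctylammonium bromide for full effect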
Method in brief: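 qHTS cytotoxicity, human lymphoblastoid line, complete medium; 24 h cpd treatment, 37 C; CellTiter-Glo ATP luminescence readout; tetraoctylammonium bromide positive control; AC50 via Hill fit.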

SMILES	activity change, negative = cytotoxicity [%]	Potency
O=c1[nH]c(=O)n([C@H]2C[C@H](O)[C@@H](CO)O2)cc1Br	-1.95	
Nc1ncn([C@@H]2O[C@H](CO)[C@@H](O)[C@H]2O)c(=O)n1		15.8 µM (active)
Nc1nc(N)c2nc(-c3ccccc3)c(N)nc2n1	-24.6	
CCCCOCCOCCOCc1cc2c(cc1CCC)OCO2	-13.4	
NC(=Nc1ccccc1)Nc1ccccc1	-12.5	
CN=C(NC#N)NCCSCc1nc[nH]c1C	-1.8	
NC(=O)N1c2ccccc2C=Cc2ccccc21	-1.95	
COc1ccc(CN(CCN(C)C)c2ccccn2)cc1	-23	

test system: not listed separately; assay: Cell Viability - LYMP2-026 (AID 989); details: LYMP2-026 lymphoblastoid cell viability, qHTS; series mostly up to 92.2 µM; activity change, negative = cytotoxic: at the top concentration;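 also: cells exposed to compound for 24 h at 37 °C; % is scaled to controls: 0 for no effect and ±100 for the full control effect; nearly all actives have a fitted effect of over 50% in size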
Method in brief: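 Cells are seeded at 2500 per well and held 5 hr at 37 C. Compounds are added in concentration series for 24 hr, then CellTiter-Glo reagent is applied and luminescence read.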

SMILES	activity change, negative = cytotoxic [%]
O=c1[nH]c(=O)n([C@H]2C[C@H](O)[C@@H](CO)O2)cc1Br	-13.7
Nc1nc(N)c2nc(-c3ccccc3)c(N)nc2n1	-20.7
CCCCOCCOCCOCc1cc2c(cc1CCC)OCO2	1.17
NC(=Nc1ccccc1)Nc1ccccc1	-9.75
CN=C(NC#N)NCCSCc1nc[nH]c1C	1.84
NC(=O)N1c2ccccc2C=Cc2ccccc21	6.06
COc1ccc(CN(CCN(C)C)c2ccccn2)cc1	-17

target: Alpha-galactosidase A (Homo sapiens) (UniProt P06280); assay: Counterscreen for Glucocerebrosidase Inhibitors: qHTS Assay for Human alpha-Galactosidase at pH 4.5 (AID 992); details: purified enzyme, fluorogenic substrate; series mostly up to 76.9 µM; activity change, negative = inhibition: at the top concentration; also: 0% is about no effect
Sequence (P06280 whole entry, looked up): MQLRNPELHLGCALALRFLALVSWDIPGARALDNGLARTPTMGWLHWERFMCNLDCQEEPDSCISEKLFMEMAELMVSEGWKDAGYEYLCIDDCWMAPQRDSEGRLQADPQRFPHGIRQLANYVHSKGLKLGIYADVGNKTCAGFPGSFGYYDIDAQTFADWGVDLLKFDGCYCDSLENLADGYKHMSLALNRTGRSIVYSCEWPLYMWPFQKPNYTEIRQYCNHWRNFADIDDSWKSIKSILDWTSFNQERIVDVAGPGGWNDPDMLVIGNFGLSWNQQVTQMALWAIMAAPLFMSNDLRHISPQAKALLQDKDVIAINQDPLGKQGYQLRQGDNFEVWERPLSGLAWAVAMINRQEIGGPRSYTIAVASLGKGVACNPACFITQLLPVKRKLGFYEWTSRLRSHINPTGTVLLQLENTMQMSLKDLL
Method in brief: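 Fluorogenic 1536-well qHTS at pH 4.5 (citrate, Tween-20): 2 nM enzyme, 80 uM 4-MU-alpha-galactoside, 20 min room temperature, NaOH/glycine stop. Titration 0.7 nM to 77 uM, data normalized to no-enzyme and full-activity controls, Hill-fitted AC50.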

SMILES	activity change, negative = inhibition [%]	outcome
C[C@]12CCC(=O)C=C1CC[C@@H]1[C@@H]2C(=O)C[C@@]2(C)[C@H]1CC[C@]2(O)C(=O)CO	-0.888	
CC(C)NNC(=O)c1ccncc1	-1.85	
CCCOc1ccccc1-c1nc2n[nH]nc2c(=O)[nH]1	1.21	
O=c1[nH]c(=O)n([C@H]2C[C@H](O)[C@@H](CO)O2)cc1Br	0.0856	
CCN(CC)CCNC(=O)c1cc(S(C)(=O)=O)ccc1OC	-0.33	
Nc1ncn([C@@H]2O[C@H](CO)[C@@H](O)[C@H]2O)c(=O)n1	-0.982	
C[n+]1cc2c3c(ccc2c2ccc4cc5c(cc4c21)OCO5)OCO3	-0.279	
CCc1c(C)[nH]c2c1C(=O)C(CN1CCOCC1)CC2 (stereo not drawn)	-0.449	
Nc1nc(N)c2nc(-c3ccccc3)c(N)nc2n1	435	
CN(C)CCN(Cc1cccs1)c1ccccn1	-1.32	
CCN(CC)CCNC(=O)c1ccc(NC(C)=O)cc1	-2.06	
CN1CCN(CC(=O)N2c3ccccc3C(=O)Nc3cccnc32)CC1	-1.49	
CC[N+](C)(C)c1cccc(O)c1	-1.18	
C[N+](C)(C)CCOC(=O)CCC(=O)OCC[N+](C)(C)C	0.386	
Cc1nc2c([nH]1)c(=O)n(C)c(=O)n2Cc1ccco1	2.17	
CCCCNc1c(C(=O)OCC)c(C)nc2c1cnn2CC	-3.65	

SMILES	activity change, negative = inhibition [%]	outcome
OCCN1CCN(CCCN2c3ccccc3C=Cc3ccccc32)CC1		inactive
Cc1ccc(=O)n(-c2ccccc2)c1	-0.325	
CCn1cc(C(=O)O)c(=O)c2cc3c(cc21)OCO3	-0.45	
CCN1CCc2nc(N)oc2CC1	-1.77	
Cc1ccc(S(=O)(=O)NC(=O)NN2CCCCCC2)cc1	-0.505	
c1cnc(N2CCN(Cc3ccc4c(c3)OCO4)CC2)nc1	-2.04	
CN=C(NC#N)NCCSCc1nc[nH]c1C	0.0515	
CN1CCN(C2=Nc3ccccc3Oc3ccc(Cl)cc32)CC1	-1.49	
N[C@@H](COP(=O)(O)O)C(=O)O	-0.7	
NC(=O)N1c2ccccc2C=Cc2ccccc21	3.22	
O=C(O)CN(CCOCCOCCN(CC(=O)O)CC(=O)O)CC(=O)O	-1.63	
COC(=O)[C@@H](N)Cc1ccc(O)c(O)c1	-0.85	
CN(C)CCOC(=O)COc1ccc(Cl)cc1	2.74	
COc1cc2c(cc1OC)-c1cc(=Nc3c(C)cc(C)cc3C)n(C)c(=O)n1CC2	-2.09	
COc1ccc(CN(CCN(C)C)c2ccccn2)cc1	-4.23	
